Common to all, as to conditions: concentration: 1 μM,replicates: in singlicate; n = 1
Experiment [1] deals with RPS6KA4(Kin.Dom.1-N-terminal).
Experiment [2] relates to RPS6KA4(Kin.Dom.2-C-terminal).
The subject of experiment [3] is RPS6KA5(Kin.Dom.1-N-terminal).
Experiment [4] relates to RPS6KA5(Kin.Dom.2-C-terminal).
The test system of experiment [5] is T1, RSK1(Kin.Dom.1-N-terminal).
T1 construct: gene RPS6KA1

Experiment [6] concerns T2, RSK1(Kin.Dom.2-C-terminal).
T2 construct: gene RPS6KA1

Experiment [7] relates to T3, RSK2(Kin.Dom.1-N-terminal).
T3 construct: gene RPS6KA3

In experiment [8] the test system is T4, RSK2(Kin.Dom.2-C-terminal).
T4 construct: gene RPS6KA3

Experiment [9] concerns T5, RSK3(Kin.Dom.1-N-terminal).
T5 construct: gene RPS6KA2

The test system of experiment [10] is T6, RSK3(Kin.Dom.2-C-terminal).
T6 construct: gene RPS6KA2
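Further: KINOMEscan kinase panel screen.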

Take `COc1cc2nccc(Nc3ccc(Oc4ccccc4)cc3)c2cc1OC.Cl` [GI261656]: the “%Inh” value in experiment [1] is recorded as 0%; in experiment [2], 0%; in experiment [3], 0%; in [4], 12%; in [5], 2%; in [6], 0%. The “%Inh” value in [7], in [8], in experiment [9] and in experiment [10] was 0% each time.
On to `O=C1NCCc2[nH]c(-c3ccncc3)cc21`, for which the “%Inh” value in experiment [1] is given as 15%; in [2], 92.7%; in [3] it was 0%; in experiment [4], 58%; in experiment [5] it was 4%; in experiment [6] it was 35%. Also, the “%Inh” value was found to be 8% in [7], 23% in experiment [8], 16% in experiment [9] and 27% in experiment [10].
Consider `CCOC(=O)N1CCC(n2cnc(-c3ccc(F)cc3)c2-c2ccnc(N)n2)CC1` [SB-219952], for which the “%Inh” value worked out at 6% in experiment [1]; 7% in experiment [2]; 1% in experiment [3]; 0% in experiment [4]; 11% in experiment [5]; 32% in [6]. Further, the “%Inh” value stood at 23% in experiment [7], 0% in experiment [8], 8% in experiment [9] and 36% in [10].
As to `CCn1c(-c2nonc2N)nc2cncc(Br)c21` [SB-738004], the “%Inh” value in experiment [1] came out at 3%; in experiment [2], 86%; in experiment [5] it was 0%; in [6], 38%; in experiment [7], 50%; in experiment [8] it was 27%. The “%Inh” value in experiment [9] was 9%; in experiment [10] it was 6%.
Consider `c1ccc(Oc2ccc(Nc3ccnc4ccc(-c5ccccn5)cc34)cc2)cc1` [GW407034], for which the “%Inh” value in experiment [1] was found to be 11%; in experiment [2], 0%; in experiment [3], 3%; in experiment [4] it was 0%; in experiment [5], 10%; in [6], 0%. Moreover, the “%Inh” value in experiment [7] is given as 7%; in experiment [8] it was 8%; in experiment [9], 19%; in experiment [10], 0%.
Take `Cn1ccc2ncnc(Oc3ccc(NC(=O)Nc4cccc(C(F)(F)F)c4)c(F)c3)c21`: the “%Inh” value in experiment [1] came to 37%; in [2], 0%; in [3], 0%; in experiment [4], 19%; in experiment [5], 0%; in experiment [6] it was 0%. Also, the “%Inh” value in experiment [7] came to 6%; in [8], 13%; in [9], 0%; in experiment [10] it was 22%.
For `CN1CCN(CCNc2nc3cc(Oc4ccc(NC(=O)Nc5cc(C(F)(F)F)ccc5F)cc4)ccc3[nH]2)CC1.Cl.Cl` [GW768504], the “%Inh” value is listed as 5% in [1]; 0% in [2]; 0% in experiment [3]; 1% in experiment [4]; 7% in experiment [5]; 28% in experiment [6]. Besides, the “%Inh” value was 0% in experiment [7], 0% in experiment [8], 0% in [9] and 8% in experiment [10].
